Records with an inconclusive call do not appear. Values without a mark were called inactive. Calls come from the whole dose curve; as a rule, active = well fitted curve in the direction sought with a large enough effect; inconclusive = small, poorly fitted or top-dose-only effect, or another doubt; inactive = no such curve, though single readings can be large or run the other way.
Molecular target: Polyunsaturated fatty acid lipoxygenase ALOX15 (Homo sapiens) (UniProt P16050)
Test: Counterscreen qHTS for inhibitors of human arachidonate 12S-lipoxygenase (ALOX12): ALOX15 Assay; note: 0% is about no effect
Details: purified ALOX15 enzyme activity; series mostly up to 110 µM; activity change, negative = inhibition: at the top concentration
Outline: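 Xylenol orange–ferric complex formation, read as the 573 nm to 405 nm absorbance ratio, tracks product from 50 uM arachidonic acid turned over for 30 min at RT. Enzyme is 40 nM ALOX15, pH 7.5 HEPES buffer, compound-preincubated 15 min.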

Polyunsaturated fatty acid lipoxygenase ALOX15 (Homo sapiens), sequence (P16050 whole entry, looked up): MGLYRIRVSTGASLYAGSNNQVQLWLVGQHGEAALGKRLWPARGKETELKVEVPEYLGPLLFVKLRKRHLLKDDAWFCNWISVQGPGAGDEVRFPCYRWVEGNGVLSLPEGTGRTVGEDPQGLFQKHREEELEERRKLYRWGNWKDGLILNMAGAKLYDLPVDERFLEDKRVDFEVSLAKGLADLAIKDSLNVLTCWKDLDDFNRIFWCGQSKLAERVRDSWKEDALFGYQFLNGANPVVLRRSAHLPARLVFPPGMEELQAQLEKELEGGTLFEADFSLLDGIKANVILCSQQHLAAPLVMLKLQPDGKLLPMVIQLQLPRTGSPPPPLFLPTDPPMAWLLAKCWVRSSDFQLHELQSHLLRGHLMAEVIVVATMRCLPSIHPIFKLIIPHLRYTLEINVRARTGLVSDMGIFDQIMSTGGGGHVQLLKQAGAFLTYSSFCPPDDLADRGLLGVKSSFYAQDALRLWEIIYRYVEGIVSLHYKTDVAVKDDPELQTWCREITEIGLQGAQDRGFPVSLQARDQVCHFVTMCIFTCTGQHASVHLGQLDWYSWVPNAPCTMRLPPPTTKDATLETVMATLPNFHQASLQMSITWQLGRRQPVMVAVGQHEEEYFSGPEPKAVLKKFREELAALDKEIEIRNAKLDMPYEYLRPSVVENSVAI

| Structure (SMILES) | activity change, negative = inhibition |
| --- | --- |
| N#Cc1cccnc1-c1ccc(C(=O)O)cc1 | -24.7% [at 146 µM] |
| CC(C)NC(=O)NC1CC2(CCN(C(=O)Cc3ccc(O)cc3)CC2)c2ccccc21 (centres undefined) | -18.7% |
| N#Cc1ccccc1CN1CCCC12Cc1ccccc1CNC2=O (centres undefined) | -0.198% [at 146 µM] |
| O=C(c1ccccc1F)N1CC(Oc2ccc3c(c2)OCO3)C1 | -22.9% [at 146 µM] |
| O=C(c1ccc(C(F)(F)F)cc1)N1CC(Oc2ccc3c(c2)OCO3)C1 | -14.9% |
| O=C(c1ccc2c(c1)OCO2)N1CCC(c2nnc3n2CCNC3)CC1 | -26% |
| CN1CC(=O)N(C2CCCNC2)Cc2c(NC3CCCCC3)ncnc21 (centres undefined) | -25.8% |
| O=C1NCc2ccccc2CC12CCN(Cc1ccc(F)cc1O)C2 (centres undefined) | -3.81% [at 146 µM] |
| CC(=O)N1Cc2ccccc2CC2(CCCCN2Cc2ccccn2)C1 (centres undefined) | 12% |
| CC(C)OCCCNC(=O)c1cc(C2CC2)nc2onc(C3CCCN3)c12 (centres undefined) | -5.04% |
| COc1ccc(CN2CCC3(CC(c4cccc(C(F)(F)F)c4)=NO3)C2)cc1 (centres undefined) | -15.6% |
| COc1ccc(CN2CCCC23Cc2ccccc2CNC3=O)c(O)c1 (centres undefined) | -18.1% [at 146 µM] |
| O=Cc1ccccc1-c1ccc(O)cc1 | -7.86% [at 233 µM] |
| CC(=O)N1CCCN(c2ncnc3c2CN(C2CCNCC2)C(=O)CN3C)CC1 | -22.9% |
| CN1CC(=O)N(C2CCCNCC2)Cc2c(NCc3cccc(Cl)c3)ncnc21 (centres undefined) | -12.3% |
| O=c1n(-c2cccc(Cl)c2)nc2n1CCN([S+](=O)([O-])c1ccccc1)C2 | -1.83% |
| O=C(O)c1cccc(-c2cncc(C(=O)O)c2)c1 | -28.7% [at 146 µM] |
| O=C(c1cc(C2CC2)nc2onc(C3CCCNC3)c12)N1CCCCC1 (centres undefined) | -12.1% [at 146 µM] |
| O=C1Nc2ccccc2CC12CN(CC1CCCC1)C2 | 52% [at 146 µM] |

— PubChem BioAssay AID1671192 (National Center for Advancing Translational Sciences (NCATS), 2021)
